Bioassay records as filed in PubChem BioAssay.
Only some compounds are listed: those with a hit (about 3.6% of all), similar ones and a draw of the others.
CRE Fsk mod = modulators of forskolin-stimulated CRE signaling in CHO cells; CHO CRE-bla reporter (cAMP response element driving beta-lactamase), forskolin EC10, beta-lactamase ratio; Potency, µM (series often up to 38.2 µM), for inactives: at the highest dose activity change, negative = inhibition, usual class: activators; 71,000 compounds, 2.5% hits; active = well fitted activation curve with a large enough effect in the signal ratio, with a control signal flat, not every such curve was filed as active; inconclusive = small, poorly fitted or top-dose-only effect, or effect the other way, or a change in a side signal; the % refers to the signal ratio; also: % of control where 0% means no effect
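Forskolin analogue NKH 477 at EC10 stimulated CRE-driven beta-lactamase in CHO cells alongside compound dilution series. Beta-lactamase was measured with CCF4, excitation 405 nm, emission ratio 460/530 nm.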
Tau fil binding = binders of human tau filaments; recombinant tau filaments, thioflavin S fluorescence, 15 h; filaments grown with octadecylsulfate alongside compound; P10636; 71,000 compounds, 2% hits; Potency, µM (highest dose often 57.1 µM), for inactives: top-dose activity change, negative = inhibition;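 also: % is scaled to controls: 0 for no effect and ±100 for the full control effect; actives lower thioflavin S fluorescence by blocking filaments or displacing dye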
Target sequence (P10636 whole entry, looked up): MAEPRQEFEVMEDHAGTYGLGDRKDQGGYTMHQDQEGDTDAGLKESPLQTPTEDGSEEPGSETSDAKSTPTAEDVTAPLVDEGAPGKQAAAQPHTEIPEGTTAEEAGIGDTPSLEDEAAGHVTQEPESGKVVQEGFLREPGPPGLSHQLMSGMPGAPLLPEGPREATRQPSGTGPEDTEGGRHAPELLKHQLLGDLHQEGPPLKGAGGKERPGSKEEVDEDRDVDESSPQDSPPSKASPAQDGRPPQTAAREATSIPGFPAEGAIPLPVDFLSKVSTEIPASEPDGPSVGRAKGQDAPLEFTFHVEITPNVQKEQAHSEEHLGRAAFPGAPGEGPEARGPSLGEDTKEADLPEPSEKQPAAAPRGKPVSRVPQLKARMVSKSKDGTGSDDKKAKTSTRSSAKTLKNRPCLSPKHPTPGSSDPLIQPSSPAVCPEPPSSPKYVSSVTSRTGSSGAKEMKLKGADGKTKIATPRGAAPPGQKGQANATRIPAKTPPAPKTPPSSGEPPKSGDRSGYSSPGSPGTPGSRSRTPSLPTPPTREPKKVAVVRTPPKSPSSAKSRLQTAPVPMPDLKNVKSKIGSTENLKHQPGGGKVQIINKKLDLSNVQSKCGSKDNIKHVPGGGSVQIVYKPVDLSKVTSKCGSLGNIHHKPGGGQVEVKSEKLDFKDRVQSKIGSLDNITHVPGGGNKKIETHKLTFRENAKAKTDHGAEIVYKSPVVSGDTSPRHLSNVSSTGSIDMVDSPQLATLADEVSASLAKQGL
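Quantitative HTS: thioflavine S signal from ODS-induced tau filaments, excited at 450 nm, emission 510 nm. Conditions: 1 uM tau, 30 uM ODS, 15 h at 37 C, pH 7.4.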
IkB signaling = inhibitors of IkB signaling in ABC-DLBCL cells; ABC-DLBCL IkBa-CBG/CBR dual luciferase ratio, 4 h; response scale: scaled: untreated 0%, proteasome inhibitor 100%; Potency, µM (highest dose often 57.1 µM), for inactives: at the highest dose IkBa stabilization activation; 110,000 compounds, 0.04% hits; active = well fitted curve in the direction sought with a large enough effect in the signal ratio, not every such curve was filed as active; inconclusive = small, poorly fitted or top-dose-only effect, or a change in a side signal; the % refers to the signal ratio;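 also: the direction sought is a rising ratio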
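Luminescence ratio of IκBα-fused green versus native red beetle luciferase in OCI-Ly3 cells, 4 h post-doxycycline with compound; red signal alone, scaled from basal (0%) to zero light (-100%), flagged nonspecific or cytotoxic effects.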
Hsp90 Hop PPI = changes Hsp90-Hop TPR2A binding signal, up or down; AlphaScreen TPR2A-His6 binding biotin-Hsp90 C-terminal peptide; Potency, µM (highest dose often 57 µM), for inactives: at the top dose activity change, negative = inhibition; 71,000 compounds, 0.44% hits; active = well fitted curve in either direction with a large enough effect; inconclusive = small, poorly fitted or top-dose-only effect, or another doubt; also: % is scaled to controls: 0 for no effect and ±100 for the full control effect
15-hLO inh = blocks human 15-lipoxygenase activity. purified 15hLO-1, xylenol orange hydroperoxide absorbance. Potency, µM (series often up to 57.1 µM), inactives show at the highest dose activity change, negative = inhibition, actives largely listed as inhibitors. 74,000 compounds, 1.4% hits; also: % is scaled to controls: 0 for no effect and ±100 for the full control effect; nearly all actives have a fitted effect of over 55% in size
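Purified human 15hLO-1 (40 nM final) in 25 mM Hepes pH 7.5, 0.01% Triton X-100 was preincubated with compound 15 min at room temperature, then reacted 6 min with 50 uM arachidonic acid; hydroperoxide detected by Fe-XO, 573/405 nm absorbance ratio.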
Numbers without * were called inactive; i = inactive; u = inconclusive; x = no result given; [ ] = dose if it differs, or a comment. Unless noted, calls follow the shape of the dose curve; as a rule, active = well fitted curve in the direction sought with a large enough effect; inconclusive = small, poorly fitted or top-dose-only effect, or another doubt; inactive = no such curve, though single readings can be large; an effect the other way counts as inactive or inconclusive. Potency is read from the fitted curve at half-maximal effect.

SMILES	CRE Fsk mod	Tau fil binding	IkB signaling	Hsp90 Hop PPI	15-hLO inh
Brc1ccc(C2Nc3cccc4cccc(c34)N2)o1	u	10µM*	17.9%	u	10µM*
O=C(NCC(c1ccc2c(c1)OCO2)N1CCOCC1)c1cccc(Cl)c1 (stereo unspecified)	x	x	0.3%	x	x
COC(=O)c1c(C)n(-c2ccc(OC)cc2)c2ccc(O)cc12	15.9%	119.3%	u	-17.7%	7.94µM*
CC1CCN(c2oc(-c3cccc4ccccc34)nc2C#N)CC1	10µM*	12.2%	0.8%	-12.0%	1.9%
COc1ccc(NC2c3ncccc3C(=O)N2Cc2ccccc2)c(OC)c1 (stereo unspecified)	2.7%	15.8µM*	-1.7%	-14.5%	-28.9%
OCC1OC(c2ccc3c(c2)OCO3)C=CC1Oc1cc(Cl)cc(Cl)c1 (stereo unspecified)	x	x	x	x	-27.5%[11.4 µM]
NS(=O)(=O)c1ccc(CCNC(=O)c2ccc3nc(CCc4ccccc4)oc3c2)cc1	x	x	-0.4%	x	x
COCCn1c(-c2cc(OC)c(OC)c(OC)c2)nc2nc3ccccc3nc21	u	0.4%	-1.1%	-1.7%	-17.9%
N#CC1=C2SCN(c3ccccc3)CN2C(=O)CC1c1c(Cl)cccc1Cl (stereo unspecified)	u	-12.4%	u	1.8%[2.3 µM]	3.16µM*
CCc1ccc(NC(=O)Nc2cccs2)cc1	18.2%	25.1µM*	4.6%	-13.9%	25.1µM*
COc1ccc(C2C(=O)N(C3CCCCC3)CC(=O)N2CCc2ccc(OC)c(OC)c2)cc1 (stereo unspecified)	x	x	1.1%	x	x
Brc1ccc(CN2CCc3nc(Nc4ccccc4)ncc3C2)s1	x	x	-1.4%	x	x
Cn1nc(C(=O)Nc2cccnc2)c2ccccc2c1=O	10µM*	-16.8%	-3.5%	-4.0%	3.5%
N#CC1=C2SCN(c3ccccc3)CN2C(=O)CC1c1ccccc1Cl (stereo unspecified)	3.7%	-22.6%	2.0%	-2.4%[2.3 µM]	u
CCOC(=O)c1[nH]c2c(c1C)C(=O)CC(c1ccco1)C2 (stereo unspecified)	1µM*	4.4%	u	-0.1%	u
Cc1cc(C)c(C#N)c(SCC(=O)c2cccs2)n1	u	2.51µM*	u	20.6%	-8.3%
CCOC(=O)c1ccc(N2C(=O)c3n[nH]c(C)c3C2c2ccccc2OC)cc1 (stereo unspecified)	x	x	0.8%	x	x
COc1ccc(Cn2c(=O)c3cccnc3n(CC(=O)Nc3c(C)cc(C)cc3C)c2=O)cc1	x	x	1.7%	x	x
C=CC(C)(C)c1[nH]c2ccccc2c1C1=C(O)C(=O)C(c2c[nH]c3c(CC=C(C)C)cccc23)=C(O)C1=O	u	31.6µM*	u	u	u
O=C(Cn1c(-c2ccccc2)noc1=O)Nc1ccc(S(=O)(=O)N2CCOCC2)cc1	-14.7%	11.7%	-0.4%	0.2%	-16.4%
CCOC(=O)c1c(C)n(OCc2ccccc2)c2ccc3nonc3c12	10µM*	492.3%	1.5%	29.5%	-6.7%
CCCn1c(C)nc2c(N(CCN(C)C)Cc3ccccc3)nc(C)nc21	12.6µM*	-19.5%	x	-0.8%	15.8µM*
Cc1noc(C)c1COC(=O)CCc1ccc(S(=O)(=O)N2CCCCC2)cc1	-3.2%	-0.1%	1.2%	0.4%	8.4%
Oc1cc(O)c2c(c1)O[C@@H](c1ccc(O)c(O)c1)[C@H](O[C@@]1(c3cc(O)c(O)c(O)c3)Oc3cc(O)cc(O)c3[C@H](O)[C@@H]1O)C2	-7.0%[7.6 µM]	0.4%[11.4 µM]	2.1%[11.4 µM]	u	1µM*
CCc1ccc2oc(C(=O)NCc3ccccc3)cc(=O)c2c1	x	x	1.6%	x	x
SMILES	CRE Fsk mod	Tau fil binding	IkB signaling	Hsp90 Hop PPI	15-hLO inh
Clc1ccc(Cn2ncc3c(N4CCCC4)ncnc32)cc1	10µM*	5.4%	-0.9%	0.0%	0.8%
CCc1c(C)nc2cc(-c3cc(OC)cc(OC)c3)nn2c1N1CCCC1	2.51µM*	9.8%	u	u	-16.2%
CCn1cc(C(=O)N2CCN(C(=O)c3ccco3)CC2)c2cc(OC)c(OC)cc2c1=O	10µM*	-10.4%	-0.7%	1.7%	0.4%
COc1cccc2cc3c(=O)n(-c4ccccc4)nc-3oc12	2.4%	15.8µM*	u	-3.4%[2.3 µM]	8.3%
COc1cc(C)ccc1OCCSc1nc2ccc(NC(=O)c3ccc4c(c3)OCO4)cc2s1	x	x	-1.5%	x	x
Cc1ccc(S(=O)(=O)OC2CCN(C)CC2)cc1	u	-3.1%[11.4 µM]	0.0%[11.4 µM]	-2.1%[11 µM]	6.6%[11.4 µM]
N#Cc1c(NC(=O)CSc2ncn(-c3ccccc3)n2)sc2c1CCCC2	u	5.2%	-2.4%	-6.7%	3.5%
O=C(Cc1cccs1)NC1CC(=O)N(c2ccc(Cl)cc2)C1 (stereo unspecified)	x	x	-2.3%	x	x
c1cncc(-c2nn3c(Cn4cnc5ccccc54)nnc3s2)c1	u	-10.5%	-2.1%	-13.9%	3.98µM*
c1csc(CNc2nc(-c3ccoc3)nc3ccccc23)c1	-8.7%	25.1µM*	0.6%[11.4 µM]	-9.5%	u
O=C(NCC(c1cccnc1)N1CCOCC1)c1ccc2c(c1)OCO2 (stereo unspecified)	-6.5%	-6.0%	0.8%	-0.4%	0.4%
Brc1ccc2ncnc(Nc3ccc(N4CCOCC4)cc3)c2c1	0.4%	15.8µM*	u	-28.8%	-3.7%
N#Cc1c(-c2ccco2)cc(C2CC2)nc1SCC(=O)c1ccccc1	2.9%	43.9%	0.9%	-11.3%	15.8µM*
CCOC(=O)N1CCc2c(sc(NCc3cc(OC)c(OC)cc3OC)c2C(=O)Nc2ccc(OCC)cc2)C1	x	x	0.0%	x	x
COc1cccc(C2CC(C(F)(F)F)n3ncc(C(=O)NCC4CCCO4)c3N2)c1 (stereo unspecified)	-3.9%	-0.1%	0.4%	0.3%	6.8%
CCOCCN1CCN(c2c3c(nc4cc(-c5ccc(F)cc5)nn24)CCC3)CC1	11.0%	21.9%	u	-1.4%	6.9%
CC(C)OC(=O)c1cn(-c2ccccc2)nc1-c1ccco1	10.7%	-2.3%	17.1%	3.2%	20µM*
COc1ccc(CNc2ncnc3ccc(-c4cccc(C#N)c4)cc23)c(OC)c1	0.794µM*	i	-4.4%[11.4 µM]	-23.8%	-14.7%
CCN(CC)C(=O)CSc1nc(C)cc(-c2cccs2)c1C#N	u	60.7%	0.5%	-0.3%	u
CCOc1ccc(N2CC(NC(=O)C3CCCC3)CC2=O)cc1 (stereo unspecified)	x	x	-3.8%	x	x
O=C(Nc1ccccc1F)c1oc2ccccc2c1NC(=O)C12CC3CC(CC(C3)C1)C2	x	x	2.6%	x	x
Cc1ccc(NC(=O)CSc2nc3nc(C)cc(C)c3c(=O)[nH]2)cc1	3.16µM*	0.9%	8.0%	0.1%	-16.9%
CCNc1oc(-c2cccc3ccccc23)nc1C#N	u	72.5%	-1.4%	7.5%	x
CC1CCC(C(=O)O)NC1c1cccc(N2CCCC2=O)c1 (stereo unspecified)	x	x	x	x	5.8%[11.4 µM]
CCCn1c(C)nc2c(N(CCOC)CCOC)nc(C)nc21	12.6µM*	-8.8%	x	-1.8%	-13.8%
CCCCN(CC)C(=O)c1cc2c(=O)n3ccccc3nc2n1C	x	x	0.7%	x	x
